Luciferase inh – blocks Photinus pyralis firefly luciferase activity. 2.2% of 72,000 active. purified firefly luciferase, luminescence, 8 min. Potency, µM (highest dose often 57.1 µM), without a hit: at the highest dose activity change, negative = inhibition, most hits filed as inhibitors. P08659. AID 411; note: nearly all actives have a fitted effect of over 40% in size
Target sequence (P08659 whole entry, looked up): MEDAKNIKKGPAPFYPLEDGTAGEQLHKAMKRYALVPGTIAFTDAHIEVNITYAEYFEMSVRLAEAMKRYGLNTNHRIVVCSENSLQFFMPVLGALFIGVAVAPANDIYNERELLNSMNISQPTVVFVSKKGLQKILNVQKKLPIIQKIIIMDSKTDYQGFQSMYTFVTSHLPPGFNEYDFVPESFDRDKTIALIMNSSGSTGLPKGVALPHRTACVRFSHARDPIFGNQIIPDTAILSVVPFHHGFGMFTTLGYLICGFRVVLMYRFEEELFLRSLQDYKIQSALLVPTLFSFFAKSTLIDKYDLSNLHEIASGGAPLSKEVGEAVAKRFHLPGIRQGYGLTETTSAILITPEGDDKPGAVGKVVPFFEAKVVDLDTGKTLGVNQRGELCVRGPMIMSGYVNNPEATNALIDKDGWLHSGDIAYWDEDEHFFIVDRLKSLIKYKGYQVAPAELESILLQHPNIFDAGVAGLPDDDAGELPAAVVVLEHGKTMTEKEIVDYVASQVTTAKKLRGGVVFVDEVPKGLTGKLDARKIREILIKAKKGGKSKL
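Inhibition of light generation by firefly luciferase from ATP and luciferin was profiled with concentration-response curves per sample, ATP held at 10 uM within the enzyme's linear range. Plates were read by luminescence after an 8-minute ambient incubation.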
Tau filament bind – binds recombinant human tau filaments; P10636; recombinant tau filaments, thioflavin S fluorescence, 15 h; filaments grown with octadecylsulfate alongside compound; Potency, µM (titrated, usually from 57.1 µM), for inactives: at the top dose activity change, negative = inhibition; 2% of 71,000 active; AID 596;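 note: actives lower thioflavin S fluorescence by blocking filaments or displacing dye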
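Thioflavine S fluorescence (ex 450, em 510 nm) reports filaments formed from 1 uM human tau plus 30 uM ODS over 15 h at 37 C (10 mM HEPES pH 7.4, 100 mM NaCl, 5 mM DTT); compounds displacing dye or blocking filaments lower signal.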
PK Bst – alters activity of Bacillus stearothermophilus pyruvate kinase | purified pyruvate kinase, luminescence ATP production; ribose 5-phosphate activator present at AC10 | Potency, µM | 1.2% of 51,000 active | AID 361; in the data active = potency below about 11 µM; inconclusive = mostly about 12 µM to 25 µM;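 the screen sought inhibitors and activators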;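 note: scaled between full activation by ribose 5 phosphate and full inhibition by luteolin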
ALOX15 inhib – blocks human 15-lipoxygenase activity; P16050; AID 887; purified 15hLO-1, xylenol orange hydroperoxide absorbance; Potency, µM (series often up to 57.1 µM), without a hit: top-dose activity change, negative = inhibition, usual class: inhibitors; 1.4% of 74,000 active; note: nearly all actives have a fitted effect of over 55% in size
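Inhibition is scored from a chromogenic endpoint. After 15 min enzyme-compound contact, arachidonic acid (50 uM final) reacts 6 min with 40 nM 15hLO-1 at room temperature, then Fe-XO reagent is added for 30 min and absorbance ratio recorded.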
Hsp90 Hop PPI – changes Hsp90-Hop TPR2A binding signal, up or down. Potency, µM (top dose mostly 57 µM), inactives show at the top dose activity change, negative = inhibition. AlphaScreen TPR2A-His6 binding biotin-Hsp90 C-terminal peptide. 0.44% of 71,000 active. AID 595; active = well fitted curve in either direction with a large enough effect; inconclusive = small, poorly fitted or top-dose-only effect, or another doubt
ERK AVP block – inhibitors of vasopressin-stimulated ERK signaling pathway; HEK293-V1b, vasopressin-stimulated pERK AlphaScreen; Potency, µM (series often up to 57.5 µM), for the others: at the top dose activity, negative = inhibition, hits mostly inhibitors; 0.99% of 72,000 active; AID 995; note: nearly all actives have a fitted effect of over 55% in size
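HEK293 cells stably expressing V1b receptor, preincubated 30 min at 37 °C with compound, then stimulated 5 min with 25 nM vasopressin. Phospho-ERK by AlphaScreen SureFire after 5 h RT; normalized to DMSO and vasopressin; AC50 by Hill fit.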
* hit, by the source's call; i = inactive; ? = inconclusive; / = no result shown; ! = a repeat was not active; [ ] = remark or other dose. Most compounds without a hit are left out; they make up all but 6.1% or so of the library. Unless noted, calls come from the whole dose curve; as a rule, active = well fitted curve in the direction sought with a large enough effect; inconclusive = small, poorly fitted or top-dose-only effect, or another doubt; inactive = no such curve, though single readings can be large; an effect the other way counts as inactive or inconclusive. Unless noted, % is set by controls: 0 for no effect and ±100 for the full control effect; potency is the fitted concentration of half-maximal effect.

SMILES | Luciferase inh | Tau filament bind | PK Bst | ALOX15 inhib | Hsp90 Hop PPI | ERK AVP block
O=C(Nc1ccc(-c2nc3cccnc3s2)cc1)c1ccco1 | 3.2µM* | 64% | / | 25µM* | ? | /
O=c1cc(-c2ccccc2)oc2c(O)c(O)ccc12 | / | / | / | 5µM* | / | ?
Nc1nc(Cl)nc2c1ncn2[C@@H]1O[C@@H](CO)[C@@H](O)[C@H]1O | 0% | 6% | / | 7% | -7% | 13µM*
COc1ccc(S(=O)(=O)N2CCCC(C(=O)Nc3cccnc3)C2)cc1Cl (stereo not given) | 2% | -3% | >57 | -11% | -3% | ?
C=Cc1c(C)c2cc3[nH]c(cc4nc(cc5nc(cc1[nH]2)C(C)=C5CCC(=O)O)C(CCC(=O)O)=C4C)c(C)c3C=C | -19% | 5µM* | / | ? | ? | 408%
C=CCNc1nc2c3ccccc3n(C(C)=O)c2s1 | 20µM* | -1% | i | ? | -15% | -12%
Cn1cccc1C(=O)N1CCC2(CC1)CCN(C(c1ccccc1)c1ccccc1)CC2 | 3%[11.4 µM] | -4% | / | -12% | -5% | ?
O=C(CSc1ccc2nnc(-c3ccc(F)cc3)n2n1)N1CCOCC1 | 1% | -20% | / | 6% | -4% | /
COc1ccc(-c2nc(N)ncc2-c2csc(C)n2)c(O)c1 | 2% | -4% | >57 | 7% | -3% | -29%
COc1ccccc1NC(=O)c1ccc(N)cc1 | -9% | -16% | >57 | 7% | -6% | -28%
COc1ccccc1-n1cc(C(=O)NCC(=O)N2CCN(c3ccccn3)CC2)c2ccccc2c1=O | 6.3µM* | -14% | ? | 1% | -3% | 11%
CC(C)(C)C1CCc2c(sc3c2C(=O)NC(c2ccco2)N3)C1 (stereo not given) | -17% | ? | / | -30% | -9% | -19%
COC(=O)c1cc(Cc2ccc(N)c(C(=O)OC)c2)ccc1N | -1% | ? | / | 25µM* | ? | -25%
O=C(/C=C/c1ccc(O)cc1)c1ccc(O)cc1O | / | / | / | -10%[11.4 µM] | / | 11%[11.5 µM]
COc1cc2ccc(=O)oc2c(OC)c1OC | / | / | / | 4% | / | -7%
COc1cc(NC(=O)CN2c3cccc4cccc(c34)S2(=O)=O)cc(OC)c1OC | 7% | 1% | 0.81* | -7% | -5% | -20%
COC(=O)C/C=C\[C@H](C)[C@H](CO)NS(=O)(=O)c1ccc(C)cc1 | 2%[11.4 µM] | / | / | 8%[11.4 µM] | / | 11%[11.5 µM]
COc1ccc2c(c1OC)C(=O)OC2[C@H]1c2c(cc3c(c2OC)OCO3)CCN1C (stereo not given in full) | 2%[11.4 µM] | ? | / | 7%[25.6 µM] | -10% | 13%[25.7 µM]
Cc1nc2ncnn2c(N2CCN(C(c3ccccc3)c3ccccc3)CC2)c1C | 1% | 177% | >57 | ? | ? | 25µM*
CCCCCCSC1=C(C#N)C(c2ccc(O)cc2)CC(=O)N1 (stereo not given) | 3% | 44% | >11 | 20µM* | -6% | 16µM*
O=c1cc(-c2ccccc2O)oc2ccc3ccccc3c12 | 0.5µM* | ? | / | 18%[25.6 µM] | -3% | 17%
COCC(C)NC(=O)NC1(C(F)(F)F)Oc2ccc(Cl)cc2O1 (stereo not given) | 2% | -49% | >57 | -21% | 1% | 14%
CCCCCc1c(C)nc(NCc2ccccc2)[nH]c1=O | -5% | 32µM* | >57 | -12% | -3% | -18%
COc1ccc(OC)c(S(=O)(=O)Nc2ccc(C(N)=O)cc2)c1 | 0% | -2% | >57 | 3% | -3% | -13%
CC(C)CO/N=C1/C[C@@H](O)[C@@H](O)[C@@H]2[C@@H]3C(=O)N(C[C@@H]4CCCO4)C(=O)[C@H]3CC[C@H]12 | -1%[11.4 µM] | / | / | -4%[11.4 µM] | / | 14%[11.5 µM]
SMILES | Luciferase inh | Tau filament bind | PK Bst | ALOX15 inhib | Hsp90 Hop PPI | ERK AVP block
Oc1ccccc1-c1nc(NCC2CCCO2)c2ccccc2n1 (stereo not given) | 1% | -5% | / | -19% | 20% | 32µM*
COCCn1c(=O)cnc2cnc(Nc3cccc(OC)c3)nc21 | 0%[11.4 µM] | -15% | / | -8% | -2% | -6%
CCCn1nc(NC(=O)c2ccncc2)c2cc3ccccc3nc21 | -2% | -16% | / | 3% | 3% | -29%
O=C(CN1CCN(c2nc(-c3ccc(F)cc3)cs2)CC1)Nc1ccc2c(c1)OCO2 | 2% | 0% | >57 | -8% | -6% | 16%
O=C(Nc1nc2c(s1)CCCC2)C1COc2ccccc2O1 (stereo not given) | 10µM* | 0% | / | -11% | 0% | /
CO[C@@H]1COC(=O)[C@H]2CCCN2C(=O)C/C=C\[C@@H](C)[C@H](OC)COC(=O)[C@H]2CCCN2C(=O)C/C=C\[C@H]1C | 1%[11.4 µM] | / | / | 5%[11.4 µM] | / | 3%[11.5 µM]
O=C(OCc1nc2ccccc2s1)C1CCN(S(=O)(=O)c2cccs2)CC1 | 32µM* | 8% | >57 | 0% | 13% | -1%
COC(=O)C1=C(C)NC(C)=C(C(=O)OCCN(C)Cc2ccccc2)[C@H]1c1cccc([N+](=O)[O-])c1 | 1%[25.5 µM] | 10µM* | / | -1%[25.6 µM] | -11%[26 µM] | -7%[25.7 µM]
COc1ccc(-c2nc(N)nc(C)c2Oc2ccccc2Br)c(O)c1 | -1% | -21% | 1.9* | -22% | -16% | -14%
Cc1onc(-c2ccccc2Cl)c1C(=O)NC1C(=O)N2C1SC(C)(C)C2C(=O)O (stereo not given) | / | / | / | 1% | / | -10%
CCN(CC)CCOC(=O)C1(c2ccc([N+](=O)[O-])cc2)CCCC1 | 0% | 13µM*! | / | ? | -4% | 11%
O=C(Nc1cccc(F)c1)c1cccc(S(=O)(=O)N2CCOCC2)c1 | 2% | -10% | >57 | 2% | 0% | -14%
CCCCOc1ccc(-c2ncc(Cl)cn2)cc1 | -11% | 15%[11.4 µM] | / | 1%[11.4 µM] | 4%[11 µM] | 19%
CCC(C)C(=O)OC1C2CC3=C4CC(=O)OC(c5ccoc5)[C@]4(C)CCC3[C@@](C)(C2=O)C(CC(=O)OC)C1(C)C (stereo not given in full) | / | / | / | -2% | / | 2%
O=S(=O)(Nc1cccc(-c2cn3ccsc3n2)c1)c1ccc(F)cc1 | -7% | 6% | >57 | ? | -7% | 20µM*
N#C/C(=C\c1ccc(O)c(O)c1)C(=O)OCCc1cccs1 | -10% | -29% | / | ? | 4µM* | -13%
Cc1ccc2nc(-c3ccccn3)oc2c1 | 7.9µM* | 0% | 6.9* | -8% | 2% | -3%
O=C(CN1CCOc2ccccc21)NC1CCN(Cc2ccccc2)CC1 | 0% | 13µM* | / | -6% | -15% | -28%
O=C(Nc1nc2ccccc2[nH]1)c1ccccc1F | 1µM* | -5% | 1.4* | -2% | -4% | -17%
O=C(c1ccccc1)c1cc(-c2ccccc2)on1 | 1.6µM* | / | 1.9* | / | / | /
Cc1ccc(N(CC(=O)O)S(=O)(=O)c2cccc3nonc23)cc1 | 0% | -5% | >57 | -2% | 2% | 10%
COc1ccc2c(c1)OC/C(=C/c1ccc(OC)c(OC)c1)C2=O | / | / | / | -5% | / | 16µM*
O=C1NC(c2ccccn2)Nc2sc3c(c21)CCC3 (stereo not given) | -11% | 21% | / | 14% | 32µM* | 14%
O=C(O)c1nnsc1COCc1ccccc1 | 1%[11.4 µM] | 9%[11.4 µM] | / | 4%[11.4 µM] | -1%[11 µM] | -2%[11.5 µM]
COC(=O)C/C=C\[C@@H](C)[C@@H](/C=N\O[C@@H](C)c1cc(-c2c(C)cc(C)cc2C)no1)NS(=O)(=O)c1ccc(C)cc1 | 0%[11.4 µM] | / | / | -7%[11.4 µM] | / | 4%[11.5 µM]

High-throughput results deposited in PubChem BioAssay by National Center for Advancing Translational Sciences (NCATS).
